Assay results: PubChem BioAssay (NCATS)
Records with an inconclusive call do not appear. A number with no mark means an inactive call. Calls of active or inactive are those of the source. Calls follow the shape of the dose curve; as a rule, active = well fitted inhibition curve with a large enough effect; inconclusive = small, poorly fitted or top-dose-only effect; inactive = flat fitted curve, though single readings scatter.

Assay: P-glycoprotein substrates identified in KB-8-5-11 adenocarcinoma cell line, qHTS therapeutic library screen (AID 1346987); also: nearly all actives have a fitted effect of over 65% in size
Details: KB-8-5-11 (P-gp overexpressing) viability, CellTiter-Glo, 72 h; series mostly up to 44.5 µM; activity change, negative = cytotoxicity: at the top concentration
Outline: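 P-gp-mediated resistance screen: KB-8-5-11 cells treated 72 h with compounds in dose-response. CellTiter-Glo viability.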
% is scaled to controls: 0 for no effect and ±100 for the full control effect.

Structure (SMILES) | outcome | activity change, negative = cytotoxicity
O=S(=O)(Nc1ccccn1)c1ccc(N=Cc2c(O)[nH]c3ccc4ncsc4c23)cc1 | inactive [at 9.29 µM] | –
C=CC(C)(O)CC[C@H]1C(=C)CCC2[C@](C)(C(=O)O)CCC[C@@]21C (some centres not stated) | – | 3.8%
C[C@H](O)[C@H](O)/C=C/c1cccc(O)c1CO | – | 1.57%
Cc1ccc(C)c(OCCn2cc(C(=O)O)c3ccccc32)c1 | – | 4.01%
COc1cc(N)c(Cl)cc1C(=O)NC[C@@H]1CCN2CCC[C@@H]12 | – | -15.9%
C/C=C/C=C/C(O)=C1\C(=O)[C@]2(C)C3C(C(=O)CC/C=C/C)=C(O)C4(C)C1[C@]1(C)O[C@@]4(O)[C@@]3(C)O[C@@]12O | – | -6.58% [at 17.3 µM]
COc1ccc(C2(O)CCC(N3CC[C@@H](NC(=O)CNC(=O)c4cccc(C(F)(F)F)c4)C3)CC2)cn1 (some centres not stated) | – | -12.2%
